Test results: the supplement of paper PMC10981050
Where “and” joins values, the source holds several entries; their conditions need not be identical. Equal entries are not always repeated. Structures can show the parent of a compound that is named as a salt.

Tests used:
Test in all cases: cell viability relative to vehicle control; higher = less cytotoxic
Conditions in all cases: 10 µM
K562 = test system: K562
Summary of the method: (§1)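 Four leukaemia lines, as CRISPR-edited mutant clones and isogenic wild-type clones, were tested against Selleck bioactive, kinase and epigenetic probe libraries after removal of identity-inconsistent compounds. Cells were exposed to a single 10 µM dose for 48 h, and CellTiter-Glo luminescence was then read. Viability was calculated relative to the on-plate vehicle control.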

MARIMO = test system: MARIMO
Summary of the method: as §1

MOLM14 = test system: MOLM14
Summary of the method: as §1

OCI-AML2 = test system: OCI-AML2
Summary of the method: as §1

Structure (SMILES) | cell viability (K562; SRSF2 genotype: SRSF2 P95H/wt) | cell viability (K562; SRSF2 genotype: SRSF2 wt/wt) [%] | cell viability (MARIMO; SRSF2 genotype: SRSF2 P95H/wt) [%] | cell viability (MARIMO; SRSF2 genotype: SRSF2 wt/wt) [%] | cell viability (MOLM14; SRSF2 genotype: SRSF2 P95H/wt) [%] | cell viability (MOLM14; SRSF2 genotype: SRSF2 wt/wt) [%] | cell viability (OCI-AML2; SRSF2 genotype: P95H/wt) [%] | cell viability (OCI-AML2; SRSF2 genotype: wt/wt) [%]
C[C@H]1O[C@@H](n2cc(F)c(=O)[nH]c2=O)[C@H](O)[C@@H]1O [Doxifluridine] | 102% and 95% | 92.1 | 100 | 104 | 96.5 | 105 | 97.3 | 99.7
C=CC(=O)Nc1cccc(Oc2nc(Nc3ccc(N4CCN(C)CC4)cc3)ncc2Cl)c1 | 19.3% and 33.1% | 34.2 | 29.4 | 18.8 | -0.04 | -0.03 | 0.39 | 5.07
CC(C)n1nc(-c2ccc(NC(=O)Nc3cc(C(F)(F)F)ccc3F)cc2)c2c(N)ncnc21 | 26.5% and 30.8% | 19 | 8.66 | 4.51 | 1.98 | 0.7 | 2.08 | 8.47
C=C(C)C1CC=C(C=NO)CC1 (stereo unspecified) [Perillartine] | 100% | 98.3 | 104 | 105 | 93 | 99.8 | 100 | 112
CCC(C(=O)O)c1ccc(N2Cc3ccccc3C2=O)cc1 (stereo unspecified) [Indobufen] | 92.1% and 90.3% | 102 | 91.3 | 100 | 96.6 | 101 | 92.2 | 98.3
CC(CN(C)C)Oc1nc(Nc2cc3cccc(Cl)c3cn2)cnc1C#N (stereo unspecified) | 50.7% and 62.5% | 44.9 | 62.2 | 56.3 | 15.7 | 8.7 | 17 | 18.5
CC1(C)CC[C@]2(C(=O)O[C@@H]3O[C@H](CO[C@@H]4O[C@H](CO)[C@@H](O)[C@H](O)[C@H]4O)[C@@H](O)[C@H](O)[C@H]3O)CC[C@]3(C)C(=CC[C@@H]4[C@@]5(C)CC[C@H](O[C@@H]6OC[C@H](O)[C@H](O)[C@H]6O)[C@@](C)(CO)[C@@H]5CC[C@]43C)[C@@H]2C1 [Akebia saponin D] | 107% and 101% | 103 | 105 | 113 | 103 | 108 | 96.4 | 106
Cc1c(CN2CCC(Nc3ncnc4sc(CC(F)(F)F)cc34)CC2)ccc2[nH]c(C#N)cc12 | 3.04% and 4.05% | 17.5 | 42.9 | 41.7 | 4.02 | 3.33 | 0.4 | 9.25
COC(=O)Nc1nc2cc(C(=O)c3ccc(F)cc3)ccc2[nH]1 [Flubendazole (Flutelmium)] | 18.9% and 30.8% | 27.6 | 9.3 | 12 | 8.51 | 43.1 | 6.97 | 11
Cc1cc(Nc2ncc(Cl)c(Nc3ccccc3S(=O)(=O)C(C)C)n2)c(OC(C)C)cc1C1CCNCC1 [Ceritinib (LDK378)] | 0.29% and 0.22% | 0.14 | 0.2 | 0.23 | 0.06 | 0.11 | -0.03 | 0.01
COc1cc(-c2oc3cc(O)cc(O)c3c(=O)c2O)ccc1O [Isorhamnetin] | 87.2% and 88.3% | 86.6 | 83.4 | 92.4 | 71.8 | 79.4 | 81.1 | 89
C[n+]1c2n(c(=O)c3ccccc31)CCc1c-2[nH]c2ccccc12 [Dehydroevodiamine hydrochloride] | 94.4% and 99.8% | 89.2 | 91.7 | 100 | 92.8 | 92.9 | 86.8 | 96.2
O=C(NCCCn1ccnc1)c1cc(-c2ccco2)on1 | 87.3% and 91.7% | 87.1 | 68.9 | 79.4 | 45.7 | 44.4 | 77.2 | 72.6
O=C[C@H](O)[C@H]1OC(=O)[C@@H](O)[C@H]1O [D-Glucurone] | 90.4% and 88.2% | 86.3 | 84.2 | 95.1 | 88.8 | 88.3 | 88.8 | 94.2
C[C@@](Cc1ccc(O)c(O)c1)(NN)C(=O)O [Carbidopa] | 103% and 92.2% | 101 | 92.1 | 98.2 | 93.3 | 98.4 | 93.9 | 107
CC(C)C(=O)OCC(=O)[C@@]12O[C@H](C3CCCCC3)O[C@@H]1C[C@H]1[C@@H]3CCC4=CC(=O)C=C[C@]4(C)[C@H]3[C@@H](O)C[C@@]12C [Ciclesonide] | 57% and 55.7% | 62.1 | 63.6 | 68.9 | 41.4 | 41.6 | 25.5 | 59.6
CC(C)C[C@H](NC(=O)[C@H](CCc1ccccc1)NC(=O)CN1CCOCC1)C(=O)N[C@@H](Cc1ccccc1)C(=O)N[C@@H](CC(C)C)C(=O)[C@@]1(C)CO1 [Carfilzomib (PR-171)] | 2.27% and 2.75% | 1.72 | 0.54 | 1.08 | 0.49 | 0.49 | 0.45 | 0.57
COc1cc(-c2cc(-c3cccc(O)c3)cnc2N)cc(OC)c1OC | 13.5% and 28.9% | 15.6 | 78.2 | 72.5 | 81.9 | 83 | 83.5 | 83.1
CC(C)(C)C(=O)N1N=CC[C@H]1c1ccccc1 | 101% and 98.4% | 104 | 107 | 108 | 95.5 | 103 | 97.2 | 103
C[C@@H](O)[C@H]1C(=O)N2C(C(=O)O)=C(S[C@@H]3CN[C@H](CNS(N)(=O)=O)C3)[C@H](C)[C@H]12 [Doripenem] | 98.4% and 92.9% | 97.5 | 93.2 | 102 | 99.7 | 98.3 | 89.2 | 99
CN1C(=O)c2sccc2N(C)c2nc(Nc3ccc(S(N)(=O)=O)cc3)ncc21 | 14% and 30.1% | 63.4 | 22.4 | 25.9 | 5.5 | 3.55 | 8.63 | 10.6

Structure (SMILES) | cell viability (K562; SRSF2 genotype: SRSF2 P95H/wt) | cell viability (K562; SRSF2 genotype: SRSF2 wt/wt) [%] | cell viability (MARIMO; SRSF2 genotype: SRSF2 P95H/wt) [%] | cell viability (MARIMO; SRSF2 genotype: SRSF2 wt/wt) [%] | cell viability (MOLM14; SRSF2 genotype: SRSF2 P95H/wt) [%] | cell viability (MOLM14; SRSF2 genotype: SRSF2 wt/wt) [%] | cell viability (OCI-AML2; SRSF2 genotype: P95H/wt) [%] | cell viability (OCI-AML2; SRSF2 genotype: wt/wt) [%]
NC(=O)N/N=C/c1ccc([N+](=O)[O-])o1 [Nitrofurazone (Nitrofural)] | 98.5% and 94.8% | 96.7 | 104 | 100 | 96.8 | 99.5 | 102 | 103
OC[C@H]1NC[C@H](O)[C@@H](O)[C@@H]1O [1-Deoxynojirimycin] | 103% and 98.1% | 94.5 | 103 | 107 | 97.8 | 106 | 96.4 | 108
CC(C)c1cc2c(c(O)c1O)[C@@]13CCCC(C)(C)[C@@H]1C[C@@H]2OC3=O [Carnosol] | 43.3% and 33.8% | 61.7 | 4.39 | 0.77 | 6.11 | 5.25 | 5.94 | 1.96
Cc1cc(N2CCOCC2)cc2[nH]c(-c3c(NCC(O)c4cccc(Cl)c4)cc[nH]c3=O)nc12 (stereo unspecified) | 46.4% and 36.7% | 52.1 | 33.2 | 31 | 5.77 | 9.63 | 7.45 | 18
O=C(O)CCCc1c[nH]c2ccccc12 [3-Indolebutyric acid (IBA)] | 108% and 96.9% | 96.9 | 100 | 107 | 93.2 | 101 | 97.2 | 106
CC1(C)[C@@H](O[C@H]2O[C@H](C(=O)O)[C@@H](O)[C@H](O)[C@H]2O[C@@H]2O[C@H](C(=O)O)[C@@H](O)[C@H](O)[C@H]2O)CC[C@]2(C)[C@H]3C(=O)C=C4[C@@H]5C[C@@](C)(C(=O)O)CC[C@]5(C)CC[C@@]4(C)[C@]3(C)CC[C@@H]12 [Diammonium Glycyrrhizinate] | 98.9% and 104% | 99.1 | 101 | 99.7 | 100 | 103 | 101 | 114
O=c1oc2cc(O)ccc2c2ccc(O)cc12 [S5312 Urolithin A.cdx] | 98.3% and 101% | 106 | 99.9 | 98.3 | 97.4 | 105 | 89 | 94.5
CN(C)CCC=C1c2ccccc2CCc2ccccc21 [Amitriptyline HCl] | 83.3% and 90.4% | 88.2 | 77.1 | 83 | 79 | 89.7 | 80.7 | 89.2
O=C1NC(=O)C(c2cnc3ccccn23)=C1c1cn2c3c(cc(F)cc13)CN(C(=O)N1CCCCC1)CC2 | 56.1% and 43.4% | 71.5 | 94.4 | 103 | 86.8 | 79.5 | 118 | 119
C[C@]12CC[C@H](O)CC1=CC[C@@H]1[C@@H]2CC[C@]2(C)C(n3cnc4ccccc43)=CC[C@@H]12 [Galeterone (TOK-001)] | 83% and 93.4% | 95.7 | 77.5 | 81.9 | 88.2 | 97.8 | 80.3 | 80.1
O=C(Nc1ccccc1-c1cn2c(CN3CCNCC3)csc2n1)c1cnc2ccccc2n1 | 0.23% and 0.19% | 0.26 | 0.19 | 0.26 | 0.15 | 0.18 | 0.14 | 0.2
NCc1c[nH]c(=S)n1[C@H]1CCc2c(F)cc(F)cc2C1 [Nepicastat hydrochloride] | 100% and 97.2% | 96.6 | 92.2 | 97.4 | 88.4 | 101 | 101 | 103
O=C(COc1cccc2c(=O)[nH]ccc12)c1ccccc1 | 89.7% and 93.9% | 98.9 | 94.6 | 88.4 | 102 | 98.5 | 88 | 84.1
CC1(C)S[C@@H]2[C@H](NC(=O)C(c3ccccc3)S(=O)(=O)O)C(=O)N2[C@H]1C(=O)O (stereo partly specified) [Sulbenicillin Sodium] | 109% and 103% | 97.7 | 104 | 113 | 97.7 | 105 | 90.7 | 99.3
CC1=CC(=O)CC(C)(C)C1(O)/C=C/C(C)=C\C(=O)O (stereo unspecified) [Abscisic Acid (Dormin)] | 102% and 99.2% | 98.1 | 101 | 110 | 104 | 101 | 105 | 102
CCOCCn1c(C2CCN(CCc3ccc(C(C)(C)C(=O)O)cc3)CC2)nc2ccccc21 [Bilastine] | 105% and 108% | 113 | 107 | 104 | 107 | 106 | 108 | 96.2
CCS(=O)(=O)N1CCC([C@@H](C)n2c(C)c(C(=O)NCc3c(OC)cc(C)[nH]c3=O)c3ccccc32)CC1 | 100% and 98.2% | 95.7 | 99.8 | 111 | 100 | 99 | 107 | 109
NC(=O)Nc1cc(-c2cccc(F)c2)sc1C(=O)N[C@H]1CCCNC1 | 3.91% and 4.76% | 6.23 | 13.3 | 13.4 | 1.02 | 0.84 | 2.47 | 8.51
CCCCS(=O)(=O)N[C@@H](Cc1ccc(OCCCCC2CCNCC2)cc1)C(=O)O [Tirofiban Hydrochloride] | 94.8% and 103% | 96 | 89.6 | 104 | 101 | 99.6 | 100 | 107
Nc1nc(=S)c2ncn([C@H]3C[C@H](O)[C@@H](CO)O3)c2[nH]1 | 29.9% and 33.4% | 29.9 | 56.1 | 44.8 | 44.1 | 31.7 | 22.8 | 27.8
CCCSc1ccc2[nH]c(NC(=O)OC)nc2c1 [Albendazole (Albenza)] | 19.1% and 33.6% | 30.6 | 9.83 | 11.3 | 6.95 | 2.47 | 5.18 | 12.9
